Activity calls are given as the source filed them. The calls were made as follows: active = hit-call score of the fitted dose curve at least 0.9, where 1 is the maximum; inactive = score below 0.9.
Assays:
Details in all cases: mRNA level, 48 h; actives raise or lower the signal
[1] = read-out: Apoptosis regulator Bcl-2 (Homo sapiens) (UniProt P10415); test: LTEA_HepaRG_BCL2: Life Technologies and Expression Analysis (LTEA) Assay for Bcl-2 gene using HepaRG (AID 2283475);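 also: BCL2 transcript by TaqMan qRT-PCR normalised to ACTB GAPDH and POLR2A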
Summary of the method: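 Plated human HepaRG cells are exposed to test chemicals for 48 h across eight concentrations from 100 uM downward in half-log steps (0.5% DMSO). BCL2 expression is then measured by qRT-PCR with housekeeping normalisation and fitted bidirectionally against vehicle.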

[2] = read-out: Bcl-2 (BID) gene, BID (gene 637); test: LTEA_HepaRG_BID: Life Technologies and Expression Analysis (LTEA) Assay for Bcl-2 (BID) gene using HepaRG (AID 2283476)
Summary of the method: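 Cells are plated, cultured 48 h, switched to serum-free induction medium, then dosed 48 h (100 uM top, half-log steps, 0.5% DMSO). RNA is isolated and BID expression read by qRT-PCR.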

[3] = read-out: Caspase-3 (Homo sapiens) (UniProt P42574); test: LTEA_HepaRG_CASP3: Life Technologies and Expression Analysis (LTEA) Assay for cysteine-aspartic acid protease (CASP3) using HepaRG (AID 2283477)
Summary of the method: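 Transcript-level assay: CASP3 mRNA in human HepaRG after 48 h treatment, eight half-log concentrations from 100 uM in 0.5% DMSO, quantified by qRT-PCR.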

[4] = read-out: Cytochrome P450 (CYP24A1), CYP24A1 (gene 1591); test: LTEA_HepaRG_CYP24A1: Life Technologies and Expression Analysis (LTEA) Assay for Cytochrome P450 (CYP24A1) using HepaRG (AID 2283478)
Summary of the method: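 Gene expression of CYP24A1 by TaqMan qRT-PCR in HepaRG after 48 h treatment, highest concentration 100 uM; activity fitted in both directions relative to DMSO vehicle.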

[5] = read-out: Cytochrome P450 (CYP1A2), CYP1A2 (gene 1544); test: LTEA_HepaRG_CYP1A2: Life Technologies and Expression Analysis (LTEA) Assay for Cytochrome P450 (CYP1A2) using HepaRG (AID 2283479);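 as to AC50: TaqMan qRT-PCR transcript level normalized to ACTB GAPDH and POLR2A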
Summary of the method: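 In duplicate wells, HepaRG cultures maintained in 0.5% DMSO were treated 48 h across an 8-point, half-log series topping at 100 uM; phenobarbital (1 mM) served as induction control. Expression was read by qRT-PCR.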

[6] = read-out: cysteine-aspartic acid protease (CASP8), CASP8 (gene 841); test: LTEA_HepaRG_CASP8: Life Technologies and Expression Analysis (LTEA) Assay for cysteine-aspartic acid protease (CASP8) using HepaRG (AID 2283480)
Summary of the method: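 Concentration-response in duplicate up to 100 uM (half-log steps, 0.5% DMSO) on differentiated HepaRG cultures for 48 h. Expression change of CASP8 mRNA is determined by TaqMan qRT-PCR with housekeeping-gene normalization.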

[7] = read-out: Cytochrome P450 (CYP2B6), CYP2B6 (gene 1555); test: LTEA_HepaRG_CYP2B6: Life Technologies and Expression Analysis (LTEA) Assay for Cytochrome P450 (CYP2B6) using HepaRG (AID 2283481)
Summary of the method: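 Human HepaRG, 48 h dosing, 0.5% DMSO vehicle, top dose 100 uM. CYP2B6 transcript by qRT-PCR, housekeeping-normalized, bidirectional curve fit.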

[8] = read-out: Cytochrome P450 2C19 (Homo sapiens) (UniProt P33261); test: LTEA_HepaRG_CYP2C19: Life Technologies and Expression Analysis (LTEA) Assay for CYP2C19 using HepaRG (AID 2283482)
Summary of the method: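 Endpoint: CYP2C19 mRNA change, bidirectional fit vs 0.5% DMSO. Cells: HepaRG, 48 h exposure, eight-point series topping at 100 uM. Quantitation: qRT-PCR normalized to ACTB, GAPDH, POLR2A.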

[9] = read-out: CYP2C8 (gene 1558); test: LTEA_HepaRG_CYP2C8: Life Technologies and Expression Analysis (LTEA) Assay for CYP2C8 using HepaRG (AID 2283483)
Summary of the method: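 This is a transcriptional endpoint in HepaRG cultures: 48 h exposure, highest concentration 100 uM. CYP2C8 mRNA is quantified by TaqMan qRT-PCR.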

[10] = read-out: CYP2C9 (gene 1559); test: LTEA_HepaRG_CYP2C9: Life Technologies and Expression Analysis (LTEA) Assay for CYP2C9 using HepaRG (AID 2283484)
Summary of the method: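 Eight-point concentration-response (highest 100 uM, half-log dilutions) in HepaRG cells for 48 h; CYP2C9 expression by qRT-PCR normalized to ACTB, GAPDH, POLR2A. Bidirectional fit, DMSO baseline.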

[11] = read-out: CYP2E1 (gene 1571); test: LTEA_HepaRG_CYP2E1: Life Technologies and Expression Analysis (LTEA) Assay for CYP2E1 using HepaRG (AID 2283485)
Summary of the method: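 Readout is qRT-PCR of CYP2E1 mRNA, normalized to three housekeeping genes and fitted bidirectionally against 0.5% DMSO. HepaRG cells were dosed 48 h at eight concentrations, highest 100 uM with half-log dilutions.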

[12] = read-out: CYP4A11 (gene 1579); test: LTEA_HepaRG_CYP4A11: Life Technologies and Expression Analysis (LTEA) Assay for CYP4A11 using HepaRG (AID 2283486)
Summary of the method: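 Human hepatic HepaRG cultures receive duplicate 48 h exposures across a concentration-response series topping at 100 uM. Expression changes in CYP4A11 are measured by qRT-PCR relative to DMSO controls.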

[13] = read-out: Cytochrome P450 3A4 (Homo sapiens) (UniProt P08684); test: LTEA_HepaRG_CYP3A4: Life Technologies and Expression Analysis (LTEA) Assay for CYP3A4 using HepaRG (AID 2283487)
Summary of the method: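 HepaRG, 48 h exposure, 8-pt CRC from 100 uM (half-log), 0.5% DMSO, duplicates; serum-free induction medium. Readout: CYP3A4 mRNA, qRT-PCR, ACTB/GAPDH/POLR2A normalization. Bidirectional fit vs DMSO.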

[14] = read-out: DNA damage-inducible transcript 3 (DDIT3), DDIT3 (gene 1649); test: LTEA_HepaRG_DDIT3: Life Technologies and Expression Analysis (LTEA) Assay for DNA damage-inducible transcript 3 (DDIT3) using HepaRG (AID 2283488)
Summary of the method: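 Cells are human HepaRG liver cells treated for 48 h with eight half-log concentrations up to 100 uM in 0.5% DMSO. Transcript levels come from qRT-PCR normalized to three housekeeping genes, with activity fitted in both directions relative to vehicle.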

[15] = read-out: Pro-epidermal growth factor (Homo sapiens) (UniProt P01133); test: LTEA_HepaRG_EGF: Life Technologies and Expression Analysis (LTEA) Assay for Epidermal growth factor (EGF) using HepaRG (AID 2283489)
Summary of the method: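 Concentration-response mRNA assay: HepaRG cells dosed 48 h (max 100 uM, 0.5% DMSO), EGF measured by qRT-PCR and normalized to ACTB/GAPDH/POLR2A.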

[16] = read-out: Ezrin (EZR), EZR (gene 7430); test: LTEA_HepaRG_EZR: Life Technologies and Expression Analysis (LTEA) Assay for Ezrin (EZR) using HepaRG (AID 2283491)
Summary of the method: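 Read-out is EZR transcript level by qRT-PCR, normalized to three housekeeping genes and fitted bidirectionally against the DMSO control. Human HepaRG cells received test chemicals for 48 h at eight half-log concentrations up to 100 uM in 0.5% DMSO.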

[17] = read-out: Cytochrome P450 3A7 (Homo sapiens) (UniProt P24462); test: LTEA_HepaRG_CYP3A7: Life Technologies and Expression Analysis (LTEA) Assay for CYP3A7 using HepaRG (AID 2283492)
Summary of the method: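 qRT-PCR of CYP3A7 in HepaRG lysates after 48 h treatment; concentration-response (8 points, max 100 uM) analysed bidirectionally relative to 0.5% DMSO controls.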

[18] = read-out: CYP3A5 (gene 1577); test: LTEA_HepaRG_CYP3A5: Life Technologies and Expression Analysis (LTEA) Assay for CYP3A5 using HepaRG (AID 2283493)
Summary of the method: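 Human HepaRG hepatic cells receive 48 h chemical treatment at eight concentrations (half-log steps from 100 uM) in 0.5% DMSO. Expression of CYP3A5 is quantified by Fluidigm qRT-PCR and normalized to three reference genes.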

[19] = read-out: Apolipoprotein A-V (APOA5) gene, APOA5 (gene 116519); test: LTEA_HepaRG_APOA5: Life Technologies and Expression Analysis (LTEA) Assay for Apolipoprotein A-V (APOA5) gene using HepaRG (AID 2283474)
Summary of the method: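 Concentration-response of APOA5 expression in HepaRG: eight half-log doses to 100 uM, 48 h, qRT-PCR normalized to ACTB/GAPDH/POLR2A, bidirectional fitting with 0.5% DMSO as baseline.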

[20] = read-out: Early growth response protein 1 (EGR1) transcription factor, EGR1 (gene 1958); test: LTEA_HepaRG_EGR1: Life Technologies and Expression Analysis (LTEA) Assay for Early growth response protein 1 (EGR1) transcription factor using HepaRG (AID 2283490)
Summary of the method: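 EGR1 expression change in human HepaRG after 48 h chemical exposure, assessed by housekeeping-normalized qRT-PCR; concentration-response up to 100 uM, fitted in both directions against DMSO controls.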

Measured: AC50

Apoptosis regulator Bcl-2 (Homo sapiens), sequence (P10415 whole entry, looked up): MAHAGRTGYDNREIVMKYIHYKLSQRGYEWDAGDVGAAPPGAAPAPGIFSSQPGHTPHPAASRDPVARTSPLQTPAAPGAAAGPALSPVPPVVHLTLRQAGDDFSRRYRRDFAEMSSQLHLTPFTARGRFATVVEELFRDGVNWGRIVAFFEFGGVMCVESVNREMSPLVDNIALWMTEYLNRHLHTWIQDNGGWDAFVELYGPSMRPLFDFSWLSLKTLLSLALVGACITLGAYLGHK
Cytochrome P450 3A4 (Homo sapiens), sequence (P08684 whole entry, looked up): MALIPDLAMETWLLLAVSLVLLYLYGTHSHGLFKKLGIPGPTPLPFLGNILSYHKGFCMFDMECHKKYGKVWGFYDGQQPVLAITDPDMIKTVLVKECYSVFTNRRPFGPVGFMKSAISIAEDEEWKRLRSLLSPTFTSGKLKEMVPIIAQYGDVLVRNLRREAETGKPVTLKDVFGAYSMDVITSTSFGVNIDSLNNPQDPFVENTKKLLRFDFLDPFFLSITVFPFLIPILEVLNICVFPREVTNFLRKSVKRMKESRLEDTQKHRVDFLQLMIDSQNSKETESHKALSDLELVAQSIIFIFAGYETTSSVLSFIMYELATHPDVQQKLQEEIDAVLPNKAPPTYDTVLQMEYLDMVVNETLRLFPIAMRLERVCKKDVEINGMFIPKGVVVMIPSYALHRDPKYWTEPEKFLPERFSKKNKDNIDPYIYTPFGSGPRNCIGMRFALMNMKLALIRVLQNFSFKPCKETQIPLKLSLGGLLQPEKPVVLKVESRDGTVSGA
Caspase-3 (Homo sapiens), sequence (P42574 whole entry, looked up): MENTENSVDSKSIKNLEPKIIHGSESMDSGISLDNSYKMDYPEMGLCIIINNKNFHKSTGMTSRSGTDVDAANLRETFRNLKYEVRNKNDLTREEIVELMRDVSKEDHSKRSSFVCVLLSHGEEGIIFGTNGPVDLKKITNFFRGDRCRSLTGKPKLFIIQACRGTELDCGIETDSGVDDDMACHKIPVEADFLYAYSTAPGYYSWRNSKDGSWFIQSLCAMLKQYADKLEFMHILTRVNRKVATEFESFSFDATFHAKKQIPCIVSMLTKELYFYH
Cytochrome P450 3A7 (Homo sapiens), sequence (P24462 whole entry, looked up): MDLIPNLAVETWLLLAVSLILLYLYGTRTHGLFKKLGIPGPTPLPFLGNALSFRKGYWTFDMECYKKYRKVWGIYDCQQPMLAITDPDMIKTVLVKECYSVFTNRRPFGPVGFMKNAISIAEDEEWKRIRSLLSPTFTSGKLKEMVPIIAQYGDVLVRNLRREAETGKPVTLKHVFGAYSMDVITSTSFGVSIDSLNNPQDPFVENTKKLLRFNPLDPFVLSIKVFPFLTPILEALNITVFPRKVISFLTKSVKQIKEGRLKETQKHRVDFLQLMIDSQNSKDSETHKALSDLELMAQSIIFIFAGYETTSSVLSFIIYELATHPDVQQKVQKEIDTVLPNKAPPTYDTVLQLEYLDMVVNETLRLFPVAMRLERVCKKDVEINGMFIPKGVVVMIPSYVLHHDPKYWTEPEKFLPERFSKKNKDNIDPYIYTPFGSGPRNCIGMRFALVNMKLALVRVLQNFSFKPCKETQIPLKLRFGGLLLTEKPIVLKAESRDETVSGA
Cytochrome P450 2C19 (Homo sapiens), sequence (P33261 whole entry, looked up): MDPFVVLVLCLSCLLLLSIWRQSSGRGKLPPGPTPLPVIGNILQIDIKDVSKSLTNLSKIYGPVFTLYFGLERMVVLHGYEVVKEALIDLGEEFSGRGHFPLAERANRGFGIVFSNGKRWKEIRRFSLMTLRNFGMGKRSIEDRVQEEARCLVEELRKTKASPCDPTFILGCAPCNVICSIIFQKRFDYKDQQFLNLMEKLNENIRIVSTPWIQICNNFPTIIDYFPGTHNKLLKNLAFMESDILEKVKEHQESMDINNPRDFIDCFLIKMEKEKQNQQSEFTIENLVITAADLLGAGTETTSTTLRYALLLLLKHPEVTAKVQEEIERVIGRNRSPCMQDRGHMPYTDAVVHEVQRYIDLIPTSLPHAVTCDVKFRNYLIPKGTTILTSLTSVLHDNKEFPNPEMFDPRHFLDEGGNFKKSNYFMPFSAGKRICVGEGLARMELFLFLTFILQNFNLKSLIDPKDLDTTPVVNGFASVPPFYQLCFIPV

CCC(CC)Nc1c([N+](=O)[O-])cc(C)c(C)c1[N+](=O)[O-]
active: [7] 13.1 µM | [8] 6.35 µM | [11] 64.7 µM | [13] 25.4 µM | [15] 50 µM | [17] 16.7 µM
not listed: [19] | [20]
inactive: all other assays above

CCOP(=S)(OCC)Oc1ccc([N+](=O)[O-])cc1
active: [5] 15.1 µM | [7] 0.636 µM | [11] 7.92 µM | [13] 8.92 µM | [17] 6.02 µM
not listed: [8] | [9]
inactive: all other assays above

COP(=O)(OC)C(O)C(Cl)(Cl)Cl (centres undefined)
inactive: [19] | [1] | [3] | [6] | [14] | [15] | [20] | [16]
active: [2] 0.155 µM

CCc1cnc(C2=NC(C)(C(C)C)C(=O)N2)c(C(=O)O)c1 (centres undefined)
not listed: [8] | [20]
inactive: all other assays above

COc1ccc(C(=CC(=O)N2CCOCC2)c2ccc(Cl)cc2)cc1OC
active: [7] 0.00252 µM | [11] 15.3 µM | [12] 59 µM | [13] 9.63 µM
not listed: [8] | [9] | [20]
inactive: all other assays above

C[Si](Cn1cncn1)(c1ccc(F)cc1)c1ccc(F)cc1
inactive: [3] | [4] | [6] | [15] | [20] | [16] | [18]
active: [19] 15.8 µM | [1] 35 µM | [2] 50 µM | [5] 85.6 µM | [7] 68.8 µM | [10] 35.5 µM | [11] 19.4 µM | [12] 25.9 µM | [13] 82.4 µM | [14] 31.9 µM | [17] 81.9 µM

CNc1cnn(-c2cccc(C(F)(F)F)c2)c(=O)c1Cl
active: [5] 6.1 µM | [7] 6.51 µM | [11] 41.1 µM | [13] 31.5 µM | [15] 29.8 µM
not listed: [8] | [9]
inactive: all other assays above

CCOP(=O)(OCC)Oc1cc(C)nc(C(C)C)n1
not listed: [8] | [9]
inactive: all other assays above

CSc1nnc(C(C)(C)C)c(=O)n1N
active: [7] 14.6 µM | [11] 23.2 µM
not listed: [8] | [9] | [20]
inactive: all other assays above

CC(=NC#N)N(C)Cc1ccc(Cl)nc1
active: [7] 50 µM | [9] 50 µM | [13] 50 µM | [17] 50 µM
not listed: [8] | [20]
inactive: all other assays above

CN(C)C(=O)Nc1cccc(C(F)(F)F)c1
active: [2] 79.3 µM | [5] 42 µM | [7] 2.55 µM | [11] 50 µM | [13] 10.4 µM | [17] 7.66 µM
not listed: [8] | [9]
inactive: all other assays above

O=[N+]([O-])c1cc(C(F)(F)F)c(Cl)c([N+](=O)[O-])c1Nc1ncc(C(F)(F)F)cc1Cl
active: [5] 8.27 µM | [7] 13 µM | [10] 17.8 µM | [11] 13.1 µM | [12] 27.6 µM | [13] 30.2 µM | [20] 90.7 µM | [17] 23.1 µM | [18] 66.7 µM
not listed: [8] | [9]
inactive: all other assays above

CC(C)=CC1C(C(=O)OCN2C(=O)C3=C(CCCC3)C2=O)C1(C)C (centres undefined)
active: [5] 31.5 µM | [7] 50 µM
not listed: [8] | [9] | [20]
inactive: all other assays above

CCOP(=S)(OCC)Oc1cc(C)nc(C(C)C)n1
active: [5] 29.3 µM | [7] 2.5 µM | [11] 9.92 µM
not listed: [8] | [13] | [20]
inactive: all other assays above

Source: PubChem BioAssay (EPA / NIEHS)
